From the supplement of paper PMC3545927
Some of the results follow. The hit rate among all sequences tested is not known here.

Target: furin, P09958
Assay: furin cleavage Z-score vs untreated control; higher = more cleavage, active = 3.5 or more, inactive = 1 or less, 8 variable residues between constant flanks
Outline: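 Sequencing of released DNA, tagged with adapters by PCR, gave read counts used as abundance. That DNA was freed when purified furin cut N-terminally bead-bound 8-mer peptides fused to a cDNA oligonucleotide, in 0.01 ml reactions at 1:10 enzyme:substrate in 50 mM HEPES pH 7.5 with CaCl2 and NaCl, lasting 7.5, 15 or 30 min. The cleavage Z-score was the lowess-adjusted log count versus furin-free reactions, scaled by median absolute deviation.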

Sequence of furin, P09958 (P09958 whole entry): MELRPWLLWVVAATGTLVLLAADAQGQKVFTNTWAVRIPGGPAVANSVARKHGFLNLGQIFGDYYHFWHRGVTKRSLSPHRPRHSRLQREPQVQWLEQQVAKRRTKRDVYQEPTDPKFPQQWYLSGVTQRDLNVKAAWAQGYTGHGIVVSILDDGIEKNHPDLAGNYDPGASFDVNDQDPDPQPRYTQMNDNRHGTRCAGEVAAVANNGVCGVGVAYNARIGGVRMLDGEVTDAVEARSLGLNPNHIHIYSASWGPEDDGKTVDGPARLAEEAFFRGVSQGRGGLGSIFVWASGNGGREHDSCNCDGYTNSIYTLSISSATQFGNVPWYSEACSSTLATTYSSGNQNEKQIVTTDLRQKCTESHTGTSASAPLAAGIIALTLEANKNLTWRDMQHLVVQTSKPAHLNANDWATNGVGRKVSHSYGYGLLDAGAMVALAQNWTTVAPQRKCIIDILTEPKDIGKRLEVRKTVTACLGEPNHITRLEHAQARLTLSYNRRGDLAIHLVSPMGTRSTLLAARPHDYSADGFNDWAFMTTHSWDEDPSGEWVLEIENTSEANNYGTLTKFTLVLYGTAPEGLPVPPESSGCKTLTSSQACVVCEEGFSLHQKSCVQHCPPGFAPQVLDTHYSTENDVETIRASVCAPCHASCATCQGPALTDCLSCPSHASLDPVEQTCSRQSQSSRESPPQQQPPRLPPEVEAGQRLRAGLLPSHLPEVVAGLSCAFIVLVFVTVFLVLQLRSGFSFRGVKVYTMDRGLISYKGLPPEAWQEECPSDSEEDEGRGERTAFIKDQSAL

Sequence	furin cleavage Z-score (7.5 min)	furin cleavage Z-score (15 min)	furin cleavage Z-score (30 min)
CAVGSSIASWAGNASASA [HC513]	1.24	0.758 (inactive)	1.42
CAEVVTSIWVAGNASASA [HC2204]	-1.22 (inactive)	-0.886 (inactive)	-0.589 (inactive)
CAQTFLATCIAGNASASA [HC694]	-1.16 (inactive)	1.03	0.494 (inactive)
CAEVVTCTWVAGNASASA [HC154]	0.26 (inactive)	0.377 (inactive)	0.00628 (inactive)
CAWAKHMWNFAGNASASA [HC1041]	2.37	1.51	-0.0839 (inactive)
CARQSRAPSKAGNASASA [FS-3044]	-0.34 (inactive)	-1.03 (inactive)	0.0856 (inactive)
CARRARFVSKAGNASASA [FS-2592]	1.79	3.6 (active)	4.51 (active)
CARRARVVWCAGNASASA [FS-1773]	-0.495 (inactive)	-0.908 (inactive)	-1.05 (inactive)
CATSCGNTLTAGNASASA [HC1514]	0.831 (inactive)	-1.07 (inactive)	0.652 (inactive)
CAVYSTTSRSAGNASASA [HC1389]	0.122 (inactive)	-0.119 (inactive)	-0.531 (inactive)
CALSSRVPRSAGNASASA [FS-616]	10.7 (active)	10.8 (active)	8.57 (active)
CALSSRTARSAGNASASA [FS-828]	10.9 (active)	12.5 (active)	10.5 (active)
CAVSGRVPRSAGNASASA [FS-1103]	8.22 (active)	7.59 (active)	5.91 (active)
CALSSREARVAGNASASA [FS-273]	0.397 (inactive)	1.38	-0.0178 (inactive)
CAPFPRDVGKAGNASASA [FS-2542]	0.749 (inactive)	0.654 (inactive)	-0.494 (inactive)
CAPFSRVPRKAGNASASA [FS-1380]	4.53 (active)	5.54 (active)	7.08 (active)
CATSNRQPRKAGNASASA [FS-1426]	0.777 (inactive)	2.06	3.28
CAEVVVCCSMAGNASASA [HC2130]	0.168 (inactive)	-0.257 (inactive)	-0.566 (inactive)
CALSSRHSRSAGNASASA [FS-688]	7.04 (active)	9.83 (active)	7.06 (active)
CARIGRTARSAGNASASA [FS-559]	14.2 (active)	12.8 (active)	11.2 (active)
CAESGRENRSAGNASASA [FS-764]	0.222 (inactive)	0.598 (inactive)	-0.14 (inactive)
CAVSGRRNRSAGNASASA [FS-1435]	7.11 (active)	8.52 (active)	7.39 (active)
CADVVTSTWVAGNASASA [HC2151]	0.471 (inactive)	-0.0629 (inactive)	0.991 (inactive)
CALLGPADGMAGNASASA [HC666]	-0.849 (inactive)	-0.827 (inactive)	-0.909 (inactive)

Sequence	furin cleavage Z-score (7.5 min)	furin cleavage Z-score (15 min)	furin cleavage Z-score (30 min)
CATYVYNHLTAGNASASA [HC634]	-0.232 (inactive)	0.658 (inactive)	0.0846 (inactive)
CAYEECSQHLAGNASASA [HC1669]	1.21	0.943 (inactive)	2.11
CAEVVTSTWMAGNASASA [HC2246]	1.57	0.473 (inactive)	0.947 (inactive)
CAQSSRQPRPAGNASASA [FS-141]	-0.311 (inactive)	-0.656 (inactive)	-0.417 (inactive)
CAQSSRHRRAAGNASASA [FS-851]	13.1 (active)	12.7 (active)	10.3 (active)
CAVSSRHRRAAGNASASA [FS-1106]	12.3 (active)	12.4 (active)	10.3 (active)
CANSKRKSRPAGNASASA [FS-1145]	-2.35 (inactive)	0.946 (inactive)	-1.84 (inactive)
CAVSSRKSRWAGNASASA [FS-1501]	3.21	3.75 (active)	5.97 (active)
CAQWQVLPCSAGNASASA [HC496]	-0.675 (inactive)	0.494 (inactive)	0.276 (inactive)
CARTGVRTITAGNASASA [HC800]	-0.25 (inactive)	-0.718 (inactive)	-0.285 (inactive)
CARRGPRLGVAGNASASA [HC180]	-0.669 (inactive)	-0.347 (inactive)	-0.923 (inactive)
CAREKREKIKAGNASASA [FS-2208]	-0.771 (inactive)	-0.626 (inactive)	0.291 (inactive)
CAGRSRDLRGAGNASASA [FS-165]	-0.794 (inactive)	-0.817 (inactive)	-1.52 (inactive)
CAGRSRELRQAGNASASA [FS-166]	2.87	2.42	4.09 (active)
CAREKRELRQAGNASASA [FS-2657]	9.73 (active)	13.3 (active)	9.26 (active)
CALLQRVRRAAGNASASA [FS-1360]	3.77 (active)	3.58 (active)	3.76 (active)
CAADPRVRRAAGNASASA [FS-1298]	10.1 (active)	8.47 (active)	8.31 (active)
CAVNQRVRRAAGNASASA [FS-735]	10 (active)	8.42 (active)	8.51 (active)
CALLQRKKKLAGNASASA [FS-823]	0.0701 (inactive)	0.355 (inactive)	-0.31 (inactive)
CAADPRTWRSAGNASASA [FS-741]	-0.983 (inactive)	1.45	-0.478 (inactive)
CAENLVILNAAGNASASA [HC535]	-0.56 (inactive)	-1.45 (inactive)	0.00797 (inactive)
CAADARVCSCAGNASASA [HC524]	0.17 (inactive)	-2.96 (inactive)	-3.71 (inactive)
CAQKKRGGTAAGNASASA [WN2]	-0.625 (inactive)	-0.389 (inactive)	0.122 (inactive)
CALIPRVRRAAGNASASA [FS-608]	9.17 (active)	10.3 (active)	8.48 (active)
